From PubChem
PAFAH1B3 FP inh: PAFAH1B3 (human) inhibition. Q15102. recombinant PAFAH1B3, FP-rhodamine probe, fluorescence polarization. inhibition, % at 3.39 µM. 340,000 tested, 0.28% active. AID 492972;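 active = inhibition above the screen-wide average of all tested compounds plus 3 SD, cut at about 25% in these data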;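 note: 0% = enzyme with DMSO only and 100% = wells lacking PAFAH1B3 protein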
pPAFAH FP inh: pPAFAH (human) enzyme inhibition; recombinant pPAFAH, FP-rhodamine probe fluorescence polarization; AID 463082; inhibition, % at 3.39 µM; 330,000 tested, 1.5% active;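 active = inhibition above the mean inhibition across the screen plus 3 SD, cut at about 25% in these data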;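 note: inhibitors block binding of the rhodamine activity-based probe so polarization drops; 0% = enzyme with DMSO and 100% = wells lacking pPAFAH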
Target sequence (Q13093 whole entry, looked up): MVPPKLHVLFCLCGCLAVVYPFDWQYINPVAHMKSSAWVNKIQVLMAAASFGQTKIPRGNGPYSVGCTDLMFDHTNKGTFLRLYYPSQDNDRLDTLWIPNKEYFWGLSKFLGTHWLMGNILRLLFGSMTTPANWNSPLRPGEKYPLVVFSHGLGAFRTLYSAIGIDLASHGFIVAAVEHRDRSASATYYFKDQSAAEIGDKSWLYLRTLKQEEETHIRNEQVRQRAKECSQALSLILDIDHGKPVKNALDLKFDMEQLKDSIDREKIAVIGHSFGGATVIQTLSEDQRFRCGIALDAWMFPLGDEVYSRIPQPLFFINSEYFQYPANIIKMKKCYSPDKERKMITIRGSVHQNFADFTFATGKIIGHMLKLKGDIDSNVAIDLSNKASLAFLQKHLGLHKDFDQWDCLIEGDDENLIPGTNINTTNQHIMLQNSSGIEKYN
PAFAH1B2 FP inh: inhibitors of human PAFAH1B2; P68402; recombinant PAFAH1B2, FP-rhodamine activity probe, fluorescence polarization; inhibition, % at 3.39 µM; 340,000 tested, 1.2% active;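 active = inhibition above the mean of all tested compounds plus 3 SD, cut at about 24% in these data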;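 note: 0% = enzyme with DMSO and 100% = wells lacking PAFAH1B2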
Target sequence (P68402 whole entry, looked up): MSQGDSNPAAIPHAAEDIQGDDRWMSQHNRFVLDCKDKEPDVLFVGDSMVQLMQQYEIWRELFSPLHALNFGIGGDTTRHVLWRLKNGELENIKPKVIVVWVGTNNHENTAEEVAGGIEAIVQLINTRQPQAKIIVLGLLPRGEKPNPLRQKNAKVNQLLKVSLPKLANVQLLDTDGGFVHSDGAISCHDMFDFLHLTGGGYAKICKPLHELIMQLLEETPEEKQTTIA
PP1 counter: PP1-alpha (human) inhibition in PP5 counter-screen | P62136 | purified PP1alpha, OMFP fluorescence | inhibition, % at 6.7 µM | 320,000 tested, 0.9% active | AID 2235;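 active = inhibition above the mean inhibition of all tested compounds plus 3 SD, computed separately for each screening campaign, cut at about 15% in these data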
PAFAH2 inh: inhibitors of human PAFAH2; Q99487; recombinant PAFAH2, FP-rhodamine activity probe, fluorescence polarization; inhibition, % at 3.39 µM; 340,000 tested, 0.99% active; AID 492956;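 active = inhibition above the mean over all tested compounds plus 3 SD, cut at about 30% in these data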;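 note: inhibitors block probe labeling of enzyme so polarization drops; 0% = enzyme with DMSO and 100% = wells lacking PAFAH2 protein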
PP5 primary: inhibitors of human protein phosphatase 5 (PP5) | purified PP5c, OMFP substrate fluorescence | inhibition, % at 6.7 µM | 320,000 tested, 0.18% active;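 active = inhibition above the campaign's mean inhibition across all tested compounds plus 3 SD, cut at about 9.5% in these data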;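 note: 0% = DMSO only and 100% = 100 µM cantharidin control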
PAFAH2 FP conf: PAFAH2 (human) inhibition, confirmed. shares compounds with PAFAH2 inh. recombinant PAFAH2, FP-rhodamine activity probe, fluorescence polarization. inhibition, % at 3.39 µM. 2,300 tested, 65% active. AID 493030;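 active = mean inhibition over three repeats above a set limit taken from the earlier primary screen, cut at about 30% in these data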;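 note: inhibitor blocks binding of rhodamine activity probe so polarization falls; 0% = enzyme with DMSO and 100% = wells lacking PAFAH2 protein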
An asterisk follows results filed as active. Sampled rows, rich in hits. Any-hit rate of the full collection: about 3.4%.

For O=C(COc1ccc([N+](=O)[O-])cc1Cl)N1CCOCC1 the results were PAFAH1B3 FP inh 9, pPAFAH FP inh 4, PAFAH1B2 FP inh -5, PP1 counter 1, PAFAH2 inh -2 and PP5 primary 0.
For COc1cc(C(=O)OCC(=O)NCC2CCCCC2)ccc1OCC(C)C the results were PAFAH1B3 FP inh -2, pPAFAH FP inh 15, PAFAH1B2 FP inh 2, PP1 counter 1, PAFAH2 inh 68*, PP5 primary 1 and PAFAH2 FP conf 61*.
For N#CCCN(C(=O)COC(=O)CCC(=O)c1ccc(F)cc1)c1ccccc1 the results were PAFAH1B3 FP inh -2, pPAFAH FP inh 1, PAFAH1B2 FP inh 1, PP1 counter -4, PAFAH2 inh 5 and PP5 primary -2.
`Cc1cc(C)cc(NC(=O)Nc2ccc3c(c2)N(C)C(=O)CS3)c1` gave PAFAH1B3 FP inh 7, pPAFAH FP inh 13, PAFAH1B2 FP inh -4, PP1 counter -2, PAFAH2 inh -10 and PP5 primary 3.
For Cc1ccc(C(=O)OCC(=O)Nc2sccc2C(N)=O)cc1NC(=O)c1ccco1 the results were PAFAH1B3 FP inh -1, pPAFAH FP inh 1, PAFAH1B2 FP inh -1, PP1 counter 6, PAFAH2 inh 16 and PP5 primary 2.
O=C(O)CCc1ccc(-c2ccccc2)n1Cc1ccco1 was read as PAFAH1B3 FP inh 0, pPAFAH FP inh 16, PAFAH1B2 FP inh 13, PP1 counter 1, PAFAH2 inh 8 and PP5 primary -1.
`CC1(C)CC(=O)C=C(c2cccc(Br)c2)C1` gave PAFAH1B3 FP inh -9, pPAFAH FP inh 1, PAFAH1B2 FP inh 1, PP1 counter -5, PAFAH2 inh -6 and PP5 primary -2.
Screening COc1ccc([C@@H]2CC=C(C(=O)O)[C@H](c3ccccc3F)N2S(=O)(=O)c2ccccc2C)cc1 returned PAFAH1B3 FP inh 14, pPAFAH FP inh 5, PAFAH1B2 FP inh 11, PP1 counter 0, PAFAH2 inh 4 and PP5 primary -1.
NC(=O)[C@H]1CC2(CC(c3cccc(NC(=O)[C@H]4CCC(=O)N4)c3)=NO2)CN1C(=O)CC(c1ccccc1)c1ccccc1 (stereo partly specified) was read as pPAFAH FP inh 2, PP1 counter -1 and PP5 primary 1.
C=CCc1cccc(/C=N/NC(=O)CNc2ccccc2OC)c1O was read as PAFAH1B3 FP inh 8, pPAFAH FP inh 13, PAFAH1B2 FP inh 4, PP1 counter -1, PAFAH2 inh 11 and PP5 primary 4.
For O=c1oc(-c2ccccc2Br)nc2ccccc12 the results were PAFAH1B3 FP inh 0, pPAFAH FP inh 0, PAFAH1B2 FP inh -1, PP1 counter -2, PAFAH2 inh 56*, PP5 primary 0 and PAFAH2 FP conf 31*.
`Cc1[nH]n(-c2ccccc2)c(=O)c1Sc1ccc(Cl)cc1` gave PAFAH1B3 FP inh 11, pPAFAH FP inh 8, PAFAH1B2 FP inh 16, PP1 counter -2, PAFAH2 inh 2 and PP5 primary -1.
COc1ccc(CCNC(=O)COC(=O)c2ccc(C)s2)cc1 was read as PAFAH1B3 FP inh 4, pPAFAH FP inh 13, PAFAH1B2 FP inh 7, PP1 counter 0, PAFAH2 inh 56*, PP5 primary 3 and PAFAH2 FP conf 47*.
For COc1ccccc1CC(=O)Nc1cc(Cl)ccc1O the results were PAFAH1B3 FP inh 4, pPAFAH FP inh 3, PAFAH1B2 FP inh 4, PP1 counter -2, PAFAH2 inh 83*, PP5 primary 0 and PAFAH2 FP conf 80*.
Cc1oc2c(c1C(=O)c1ccc(Cl)cc1)C(=O)C(=O)c1ccccc1-2 was read as PAFAH1B3 FP inh -1, PAFAH1B2 FP inh 0 and PAFAH2 inh 1.
Cc1ccc(NC(=O)COC(=O)c2ccccc2F)cc1S(=O)(=O)N1CCCCC1 was read as PAFAH1B3 FP inh -1, PAFAH1B2 FP inh 1, PAFAH2 inh 67* and PAFAH2 FP conf 59*.
For COc1ccc(NC(=O)COC(=O)c2ccc(-n3cnnn3)cc2)cc1Cl the results were PAFAH1B3 FP inh 1, pPAFAH FP inh -1, PAFAH1B2 FP inh -4, PP1 counter -2, PAFAH2 inh 35*, PP5 primary -2 and PAFAH2 FP conf 27.
`COc1cc(/C=C/C(=O)OCC(=O)NC(=O)NC2CCCC2)ccc1OCC#N` gave PAFAH1B3 FP inh 3, PAFAH1B2 FP inh 4 and PAFAH2 inh 13.
Screening Cc1ccc(S(=O)(=O)N2CCCC2)cc1C(=O)NCCOc1ccccc1 returned PAFAH1B3 FP inh 10, pPAFAH FP inh 3, PAFAH1B2 FP inh 6, PP1 counter 1, PAFAH2 inh 5 and PP5 primary 3.
CC(NC(=O)COC(=O)CNS(=O)(=O)/C=C/c1ccccc1)c1ccccc1 (stereo unspecified) was read as PAFAH1B3 FP inh 14, pPAFAH FP inh 17, PAFAH1B2 FP inh -1, PP1 counter -5, PAFAH2 inh -3 and PP5 primary 0.
For Oc1oc(-c2ccccc2)nc1C=NCc1ccccc1 the results were PAFAH1B3 FP inh 11, pPAFAH FP inh 18, PAFAH1B2 FP inh 4, PP1 counter -1, PAFAH2 inh 45*, PP5 primary 2 and PAFAH2 FP conf 37*.
`COc1cc(/C=C/C(=O)OCC(=O)Nc2cc(S(=O)(=O)N3CCCC3)ccc2Cl)cc(OC)c1OC` gave PAFAH1B3 FP inh 6, pPAFAH FP inh 8, PAFAH1B2 FP inh 0, PAFAH2 inh 31* and PAFAH2 FP conf 26.
COc1cc(C(=O)OCC(=O)NC2CCCCC2)cc(OC)c1OC was read as PAFAH1B3 FP inh 7, pPAFAH FP inh -2, PAFAH1B2 FP inh 0, PAFAH2 inh 41* and PAFAH2 FP conf 24.
For O=C(ON=C1CCN(S(=O)(=O)c2ccccc2)CC1)c1ccccc1 the results were PAFAH1B3 FP inh 6, pPAFAH FP inh 2, PAFAH1B2 FP inh 10, PP1 counter -4, PAFAH2 inh 91*, PP5 primary 1 and PAFAH2 FP conf 83*.
Screening C=CCOC(=O)c1cc(-c2ccc(/C=C3\C(=O)NC(=O)C(C#N)=C3C)o2)ccc1Cl returned PAFAH1B3 FP inh 11, PAFAH1B2 FP inh 12, PAFAH2 inh 42* and PAFAH2 FP conf 19.
`O=C(CCN1CCCCC1)c1cccc(Cl)c1` gave PAFAH1B3 FP inh 6, PAFAH1B2 FP inh -2 and PAFAH2 inh -4.
